Results published in PubChem BioAssay AID1159580 (chemical genetic matrix, 2015).
Where “and” joins values, the source holds several entries; their conditions need not be identical. Equal values may be shown once. The whole screen tested about 5,500 compounds, of which about 2,000 (36%) were called active. Another 18% or so got no clear call; they are omitted. Rule as the data show it: active = normalized growth mostly below about 0.91 (no sharp cut-off); inconclusive = no clear call, values can overlap the other calls; inactive = mostly above about 0.92. This is one part of the list.

Assay: chemical genetic growth profiling, strain panel (AID 1159580);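 also: tested at 20 µM; growth read once vehicle control cultures reached saturation at 30 °C; 1 = growth at the plate median or of vehicle wells; lower values mean less growth of the strain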
Conditions: S. cerevisiae deletion strains, growth OD

Measured: normalized growth

CN1C2CCC1CC(OC(c1ccccc1)c1ccccc1N)C2 (stereo unspecified)
inactive: locus YAL013W, strain DEP1, active compounds read low 0.993 | locus YAL021C, strain ccr4, active compounds read low 0.985 | locus YAL026C, strain drs2, active compounds read low 1.01 | locus YAL030W, strain snc1, active compounds read low 0.994 | locus YAL040C, strain CLN3, active compounds read low 1.01 | locus YBL061C, strain skt5, active compounds read low 0.995 | locus YBR009C, strain hhf1, active compounds read low 0.998 | locus YBR021W, strain FUR4, active compounds read low 0.993 | locus YBR023C, strain chs3, active compounds read low 0.989 | locus YBR171W, strain sec66, active compounds read low 1 | locus YBR229C, strain ROT2, active compounds read low 0.998 | locus YBR231C, strain swc5, active compounds read low 1 | locus YBR279W, strain paf1, active compounds read low 1 | locus YCL011C, strain gbp2, active compounds read low 1 | locus YCL016C, strain dcc1, active compounds read low 0.994 | locus YCL029C, strain bik1, active compounds read low 1.03 | locus YCL061C, strain MRC1 (second series), active compounds read low 1 | locus YCL061C, strain MRC1, active compounds read low 0.997 | locus YCL069W, strain vba3, active compounds read low 1 | locus YCR088W, strain abp1, active compounds read low 0.997 | locus YDL005C, strain med2, active compounds read low 0.99 | locus YDL035C, strain GPR1, active compounds read low 1.01 | locus YDL040C, strain nat1, active compounds read low 0.991 | locus YDL074C, strain BRE1, active compounds read low 1 | locus YDL101C, strain DUN1, active compounds read low 1.01 | locus YDL134C, strain PPH21, active compounds read low 1.01 | locus YDL185W, strain tfp1, active compounds read low 1.01 | locus YDL192W, strain arf1, active compounds read low 1.02 | locus YDR001C, strain nth1, active compounds read low 1.01 | locus YDR069C, strain doa4, active compounds read low 1 | locus YDR101C, strain arx1, active compounds read low 1.01 | locus YDR137W, strain rgp1, active compounds read low 0.98 | locus YDR150W, strain NUM1, active compounds read low 1.01 | locus YDR159W, strain sac3, active compounds read low 1 | locus YDR162C, strain NBP2, active compounds read low 1 | locus YDR195W, strain ref2 0.976 | locus YDR297W, strain sur2, active compounds read low 1.01 | locus YDR318W, strain mcm21, active compounds read low 1.01 | locus YDR334W, strain swr1, active compounds read low 1 | locus YDR335W, strain msn5, active compounds read low 0.996 | locus YDR363W, strain ESC2, active compounds read low 0.962 | locus YDR388W, active compounds read low 1.01 | locus YDR392W, strain spt3, active compounds read low 1.01 | locus YDR502C, strain sam2, active compounds read low 1.01 | locus YEL003W, strain gim4, active compounds read low 1.01 | locus YEL037C, strain rad23, active compounds read low 1 | locus YEL061C, strain CIN8 (second series), active compounds read low 1.03 | locus YEL061C, strain CIN8, active compounds read low 1 | locus YER002W, strain NOP16, active compounds read low 1 | locus YER015W, strain faa2, active compounds read low 0.987 | locus YER016W, strain bim1, active compounds read low 0.991 | locus YER110C, active compounds read low 1.01 | locus YER111C, strain swi4, active compounds read low 0.989 | locus YER155C, strain BEM2 (second series), active compounds read low 0.988 | locus YER155C, strain BEM2, active compounds read low 0.996 | locus YER167W, strain BCK2, active compounds read low 1.02 | locus YFR010W, strain ubp6, active compounds read low 0.996 | locus YGL078C, strain dbp3, active compounds read low 1.01 | locus YGL086W, strain mad1, active compounds read low 1.01 | locus YGL167C, strain pmr1, active compounds read low 0.999 | locus YGL173C, strain kem1, active compounds read low 0.999 | locus YGL227W, strain vid30, active compounds read low 0.991 | locus YGL240W, strain doc1, active compounds read low 0.997 | locus YGL248W, strain PDE1, active compounds read low 1.01 | locus YGL253W, strain hxk2, active compounds read low 0.998 | locus YGR078C, strain PAC10, active compounds read low 1.01 | locus YGR135W, strain pre9, active compounds read low 1.01 | locus YGR229C, strain SMI1, active compounds read low 0.992 | locus YGR252W, strain gcn5, active compounds read low 1 | locus YHR013C, strain ard1, active compounds read low 0.979 | locus YHR027C, strain rpn1, active compounds read low 0.999 | locus YHR030C, strain SLT2, active compounds read low 1.01 and 0.978 | locus YHR079C, strain IRE1 (second series), active compounds read low 1.01 | locus YHR079C, strain IRE1, active compounds read low 0.991 | locus YHR094C, strain hxt1, active compounds read low 1.01 | locus YHR129C, strain ARP1, active compounds read low 1.01 | locus YHR142W, strain chs7, active compounds read low 1 | locus YHR200W, strain rpn10, active compounds read low 1.02 | locus YIL066C, strain RNR3, active compounds read low 0.994 | locus YIL073C, strain SPO22, active compounds read low 1.05 | locus YIL125W, strain kgd1, active compounds read low 1 | locus YIR030C, strain dcg1, active compounds read low 1.01 | locus YJL092W, strain hpr5, active compounds read low 1.01 | locus YJL095W, strain BCK1 (second series), active compounds read low 1.01 | locus YJL095W, strain BCK1, active compounds read low 1 and 0.969 | locus YJL115W, strain asf1, active compounds read low 0.997 | locus YJL129C, strain trk1, active compounds read low 1.01 | locus YJL134W, strain LCB3, active compounds read low 1.01 | locus YJL154C, strain vps35, active compounds read low 1 | locus YJL164C, strain tpk1, active compounds read low 1 | locus YJL166W, strain qcr8, active compounds read low 1.02 | locus YJL168C, strain set2, active compounds read low 1.01 | locus YJL187C, strain SWE1 (second series), active compounds read low 1.01 | locus YJL187C, strain SWE1, active compounds read low 0.998 | locus YJR043C, strain POL32, active compounds read low 1.02 | locus YJR066W, strain TOR1, active compounds read low 0.926
